Data from publication PMC7862700, “An all-to-all approach to the identification of sequence-specific readers for epigenetic DNA modifications on cytosine”.

Key:
Assay in all cases: DAPPL (digital affinity profiling via proximity ligation, sequencing); 10 mM Tris-HCl pH 7.5, 50 mM NaCl, 1 mM DTT, 4% glycerol, room temperature, 30 min; GST-TFs on glutathione beads, 16-mer random dsDNA library, 0.1% formaldehyde crosslink after washing; high values mean tight binding
FEV = target: T1, FEV (Homo sapiens, UniProt Q99581 1-238); details: protein: recombinant; tags: N-terminal GST; dsDNA, one strand shown
T1 sequence: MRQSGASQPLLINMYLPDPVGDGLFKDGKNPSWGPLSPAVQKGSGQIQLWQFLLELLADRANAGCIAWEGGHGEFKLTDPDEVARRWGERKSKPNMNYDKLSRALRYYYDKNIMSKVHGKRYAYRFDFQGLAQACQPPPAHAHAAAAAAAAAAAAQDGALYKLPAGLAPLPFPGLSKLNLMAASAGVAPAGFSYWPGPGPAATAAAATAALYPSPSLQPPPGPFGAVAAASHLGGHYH
How it was run: (§1)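 Human transcription factors were made in yeast as GST fusions, captured on glutathione beads and barcoded with DNA. With a tag-only sample included, the pool was incubated with 200 nmole of a random double-stranded 16-mer DNA library in Tris/NaCl/DTT/glycerol buffer at room temperature for 30 min, then crosslinked with 0.1% formaldehyde after washing, ligated by proximity, amplified and sequenced. For binding signal, each hexamer's read frequency for a factor is divided by its frequency for the tag-only sample.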

ETV5 = ETV5 (Homo sapiens, UniProt P41161 1-510); details: protein: recombinant; tags: N-terminal GST; dsDNA, one strand shown
ETV5, sequence (P41161 whole entry): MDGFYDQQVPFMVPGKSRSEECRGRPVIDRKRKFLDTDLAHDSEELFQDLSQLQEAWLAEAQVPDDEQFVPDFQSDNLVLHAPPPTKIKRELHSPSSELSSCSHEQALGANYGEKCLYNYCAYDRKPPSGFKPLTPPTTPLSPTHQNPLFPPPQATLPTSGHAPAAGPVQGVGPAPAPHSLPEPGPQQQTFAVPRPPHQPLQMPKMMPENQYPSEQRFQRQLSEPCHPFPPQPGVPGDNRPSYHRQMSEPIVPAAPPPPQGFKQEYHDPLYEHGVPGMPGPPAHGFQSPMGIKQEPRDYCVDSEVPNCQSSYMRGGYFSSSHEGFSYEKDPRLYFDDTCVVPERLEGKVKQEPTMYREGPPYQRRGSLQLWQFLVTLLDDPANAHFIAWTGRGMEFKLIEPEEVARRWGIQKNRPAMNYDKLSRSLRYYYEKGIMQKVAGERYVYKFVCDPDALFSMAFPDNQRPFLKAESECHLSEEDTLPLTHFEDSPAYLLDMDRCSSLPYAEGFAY
How it was run: as §1

HSF1 = HSF1 (Homo sapiens, UniProt Q00613 1-529); details: protein: recombinant; tags: N-terminal GST; chain copies: 3; dsDNA, one strand shown
HSF1, sequence (Q00613 whole entry): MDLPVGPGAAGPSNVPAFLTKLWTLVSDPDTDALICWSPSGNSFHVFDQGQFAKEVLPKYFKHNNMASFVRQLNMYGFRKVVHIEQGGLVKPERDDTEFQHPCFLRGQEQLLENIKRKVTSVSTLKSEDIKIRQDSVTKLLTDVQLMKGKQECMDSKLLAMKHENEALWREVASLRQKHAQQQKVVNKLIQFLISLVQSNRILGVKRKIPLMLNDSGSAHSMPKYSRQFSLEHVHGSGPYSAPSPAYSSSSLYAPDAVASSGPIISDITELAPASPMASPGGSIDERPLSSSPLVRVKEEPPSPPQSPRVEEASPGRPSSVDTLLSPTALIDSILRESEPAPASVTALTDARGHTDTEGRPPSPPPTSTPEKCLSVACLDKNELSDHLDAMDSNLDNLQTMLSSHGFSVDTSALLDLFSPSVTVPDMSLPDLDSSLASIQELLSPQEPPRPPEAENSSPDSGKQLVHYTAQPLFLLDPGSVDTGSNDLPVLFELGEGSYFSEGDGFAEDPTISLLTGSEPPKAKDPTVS
How it was run: as §1

SPIC = target: T2, SPIC (Homo sapiens, UniProt Q8N5J4 1-248); details: protein: recombinant; tags: N-terminal GST; dsDNA, one strand shown
T2 sequence: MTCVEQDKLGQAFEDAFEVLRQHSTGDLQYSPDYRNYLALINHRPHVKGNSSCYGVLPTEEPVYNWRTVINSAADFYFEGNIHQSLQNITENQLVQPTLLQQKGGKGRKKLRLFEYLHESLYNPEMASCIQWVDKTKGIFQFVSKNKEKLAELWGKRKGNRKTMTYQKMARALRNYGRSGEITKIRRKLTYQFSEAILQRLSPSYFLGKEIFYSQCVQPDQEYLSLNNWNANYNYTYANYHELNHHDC
How it was run: as §1

ELF4 = ELF4 (Homo sapiens, UniProt Q99607 1-663); details: protein: recombinant; tags: N-terminal GST; dsDNA, one strand shown
ELF4, sequence (Q99607 whole entry): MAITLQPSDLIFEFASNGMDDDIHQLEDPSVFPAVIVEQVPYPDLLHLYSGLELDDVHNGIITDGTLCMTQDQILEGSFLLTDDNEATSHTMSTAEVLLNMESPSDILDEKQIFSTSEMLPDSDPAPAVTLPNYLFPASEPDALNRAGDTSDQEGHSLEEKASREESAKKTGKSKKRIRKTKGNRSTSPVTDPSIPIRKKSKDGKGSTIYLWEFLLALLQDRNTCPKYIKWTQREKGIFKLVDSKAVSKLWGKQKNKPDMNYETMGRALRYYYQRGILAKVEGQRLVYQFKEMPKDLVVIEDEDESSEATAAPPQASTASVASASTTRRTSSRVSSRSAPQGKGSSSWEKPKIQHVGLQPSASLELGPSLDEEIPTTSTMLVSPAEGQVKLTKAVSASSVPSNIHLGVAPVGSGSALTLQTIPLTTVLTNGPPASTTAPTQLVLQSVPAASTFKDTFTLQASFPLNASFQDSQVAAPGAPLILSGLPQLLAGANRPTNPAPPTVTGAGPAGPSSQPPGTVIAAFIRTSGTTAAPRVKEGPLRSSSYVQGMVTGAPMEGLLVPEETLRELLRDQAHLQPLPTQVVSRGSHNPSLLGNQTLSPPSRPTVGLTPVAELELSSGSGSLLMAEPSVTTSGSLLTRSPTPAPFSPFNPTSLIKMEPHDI
How it was run: as §1

ELK4 = target: T3, ELK4 (Homo sapiens, UniProt P28324-2 1-405); details: protein: recombinant; tags: N-terminal GST; dsDNA, one strand shown
T3 sequence: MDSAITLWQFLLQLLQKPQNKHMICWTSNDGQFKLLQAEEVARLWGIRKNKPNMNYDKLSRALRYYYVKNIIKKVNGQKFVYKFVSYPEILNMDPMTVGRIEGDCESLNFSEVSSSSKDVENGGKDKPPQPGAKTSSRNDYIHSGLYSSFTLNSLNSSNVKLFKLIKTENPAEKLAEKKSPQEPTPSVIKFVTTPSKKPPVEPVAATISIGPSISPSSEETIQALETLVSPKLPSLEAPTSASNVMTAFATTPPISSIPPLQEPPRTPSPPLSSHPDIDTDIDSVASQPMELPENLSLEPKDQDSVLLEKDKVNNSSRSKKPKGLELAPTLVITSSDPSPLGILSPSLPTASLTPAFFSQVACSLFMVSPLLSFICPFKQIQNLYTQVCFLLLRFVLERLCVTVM
How it was run: as §1

ETV2 = target: T4, ETV2 (Homo sapiens, UniProt O00321 1-342); details: protein: recombinant; tags: N-terminal GST; dsDNA, one strand shown
T4 sequence: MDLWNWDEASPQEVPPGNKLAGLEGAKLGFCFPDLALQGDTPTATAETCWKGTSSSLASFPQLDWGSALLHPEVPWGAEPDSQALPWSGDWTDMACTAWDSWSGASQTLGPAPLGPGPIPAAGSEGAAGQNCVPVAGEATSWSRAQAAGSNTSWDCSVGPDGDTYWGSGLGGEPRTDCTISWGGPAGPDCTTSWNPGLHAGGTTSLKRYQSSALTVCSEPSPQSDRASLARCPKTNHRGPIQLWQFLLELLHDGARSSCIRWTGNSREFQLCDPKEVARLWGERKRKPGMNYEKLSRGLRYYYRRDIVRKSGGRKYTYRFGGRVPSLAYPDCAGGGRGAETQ
How it was run: as §1

ELF3 = target: T5, ELF3 (Homo sapiens, UniProt P78545 1-371); details: protein: recombinant; tags: N-terminal GST; dsDNA, one strand shown
T5 sequence: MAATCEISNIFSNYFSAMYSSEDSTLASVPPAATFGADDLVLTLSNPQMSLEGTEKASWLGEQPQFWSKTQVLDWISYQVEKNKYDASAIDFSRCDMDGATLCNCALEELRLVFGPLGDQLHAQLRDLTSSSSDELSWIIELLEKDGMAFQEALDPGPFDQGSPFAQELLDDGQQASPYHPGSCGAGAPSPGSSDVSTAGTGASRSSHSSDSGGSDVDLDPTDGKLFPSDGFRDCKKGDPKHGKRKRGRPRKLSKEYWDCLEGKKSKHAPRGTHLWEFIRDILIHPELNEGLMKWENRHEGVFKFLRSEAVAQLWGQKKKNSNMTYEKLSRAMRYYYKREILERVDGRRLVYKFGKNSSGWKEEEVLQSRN
How it was run: as §1

CRX = CRX (Homo sapiens, UniProt O43186 1-299); details: protein: recombinant; tags: N-terminal GST; dsDNA, one strand shown
CRX, sequence (O43186 whole entry): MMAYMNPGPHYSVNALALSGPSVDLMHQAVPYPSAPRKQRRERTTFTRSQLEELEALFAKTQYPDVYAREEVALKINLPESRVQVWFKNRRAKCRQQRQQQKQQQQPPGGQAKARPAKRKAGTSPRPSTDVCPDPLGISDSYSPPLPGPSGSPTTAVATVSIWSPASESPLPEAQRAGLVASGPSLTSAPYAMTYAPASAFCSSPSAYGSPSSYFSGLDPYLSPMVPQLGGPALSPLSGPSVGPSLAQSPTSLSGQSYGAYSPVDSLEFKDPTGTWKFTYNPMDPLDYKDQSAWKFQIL
How it was run: as §1

ETV1 = ETV1 (Homo sapiens, UniProt P50549 1-477); details: protein: recombinant; tags: N-terminal GST; dsDNA, one strand shown
ETV1, sequence (P50549 whole entry): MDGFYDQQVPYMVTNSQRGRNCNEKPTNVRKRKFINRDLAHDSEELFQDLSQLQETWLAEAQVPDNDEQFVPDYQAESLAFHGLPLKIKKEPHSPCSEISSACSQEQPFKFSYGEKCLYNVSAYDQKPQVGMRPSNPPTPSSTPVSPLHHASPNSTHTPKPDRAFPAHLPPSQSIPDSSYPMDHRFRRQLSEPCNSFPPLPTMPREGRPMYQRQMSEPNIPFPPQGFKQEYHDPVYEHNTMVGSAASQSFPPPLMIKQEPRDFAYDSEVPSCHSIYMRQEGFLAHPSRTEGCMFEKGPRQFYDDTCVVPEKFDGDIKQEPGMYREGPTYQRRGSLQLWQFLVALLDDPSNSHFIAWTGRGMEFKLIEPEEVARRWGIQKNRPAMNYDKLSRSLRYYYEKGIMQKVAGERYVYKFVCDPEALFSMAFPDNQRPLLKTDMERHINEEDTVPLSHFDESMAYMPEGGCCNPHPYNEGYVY
How it was run: as §1

ERF = target: T6, ERF (Homo sapiens, UniProt P50548 1-548); details: protein: recombinant; tags: N-terminal GST; dsDNA, one strand shown
T6 sequence: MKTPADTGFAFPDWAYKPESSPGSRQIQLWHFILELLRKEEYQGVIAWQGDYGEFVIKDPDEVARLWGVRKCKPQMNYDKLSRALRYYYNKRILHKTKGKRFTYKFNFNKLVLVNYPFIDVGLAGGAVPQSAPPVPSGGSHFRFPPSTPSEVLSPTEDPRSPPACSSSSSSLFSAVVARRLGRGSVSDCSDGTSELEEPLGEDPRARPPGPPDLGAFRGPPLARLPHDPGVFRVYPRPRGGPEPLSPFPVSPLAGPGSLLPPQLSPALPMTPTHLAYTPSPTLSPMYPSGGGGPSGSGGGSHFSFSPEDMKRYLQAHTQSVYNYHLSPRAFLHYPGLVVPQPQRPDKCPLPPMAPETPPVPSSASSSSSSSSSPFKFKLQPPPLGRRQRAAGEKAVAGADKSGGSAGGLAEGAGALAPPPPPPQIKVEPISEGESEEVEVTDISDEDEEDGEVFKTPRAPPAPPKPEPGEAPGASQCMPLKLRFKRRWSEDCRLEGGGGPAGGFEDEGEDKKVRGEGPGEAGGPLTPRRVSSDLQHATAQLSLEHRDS
How it was run: as §1

ETV3L = target: T7, ETV3L (Homo sapiens, UniProt Q6ZN32 1-361); details: protein: recombinant; tags: N-terminal GST; dsDNA, one strand shown
T7 sequence: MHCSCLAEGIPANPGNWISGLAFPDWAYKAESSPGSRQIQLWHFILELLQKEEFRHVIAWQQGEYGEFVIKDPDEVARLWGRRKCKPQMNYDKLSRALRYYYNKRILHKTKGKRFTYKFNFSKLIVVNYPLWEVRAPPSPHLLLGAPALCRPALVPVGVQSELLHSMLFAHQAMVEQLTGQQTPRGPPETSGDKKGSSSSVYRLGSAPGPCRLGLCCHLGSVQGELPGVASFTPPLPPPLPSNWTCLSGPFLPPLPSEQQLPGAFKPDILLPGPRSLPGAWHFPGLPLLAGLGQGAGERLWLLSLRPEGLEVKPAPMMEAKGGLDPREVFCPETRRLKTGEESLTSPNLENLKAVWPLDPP
How it was run: as §1

ETS2 = target: T8, ETS2 (Homo sapiens, UniProt P15036 1-469); details: protein: recombinant; tags: N-terminal GST; dsDNA, one strand shown
T8 sequence: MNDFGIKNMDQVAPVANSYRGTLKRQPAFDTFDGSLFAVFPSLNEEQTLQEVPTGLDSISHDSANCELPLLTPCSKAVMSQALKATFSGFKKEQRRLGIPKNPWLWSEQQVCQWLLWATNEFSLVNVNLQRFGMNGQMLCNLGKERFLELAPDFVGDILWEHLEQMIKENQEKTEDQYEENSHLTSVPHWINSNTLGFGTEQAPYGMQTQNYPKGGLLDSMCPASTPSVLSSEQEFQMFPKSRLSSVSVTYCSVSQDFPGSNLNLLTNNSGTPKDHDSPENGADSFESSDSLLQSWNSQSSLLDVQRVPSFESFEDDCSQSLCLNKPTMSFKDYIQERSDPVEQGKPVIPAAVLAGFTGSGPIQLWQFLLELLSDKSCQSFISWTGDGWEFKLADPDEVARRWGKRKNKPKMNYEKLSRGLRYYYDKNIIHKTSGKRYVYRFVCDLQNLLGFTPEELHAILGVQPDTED
How it was run: as §1

SPDEF = target: T9, SPDEF (Homo sapiens, UniProt O95238 1-335); details: protein: recombinant; tags: N-terminal GST; dsDNA, one strand shown
T9 sequence: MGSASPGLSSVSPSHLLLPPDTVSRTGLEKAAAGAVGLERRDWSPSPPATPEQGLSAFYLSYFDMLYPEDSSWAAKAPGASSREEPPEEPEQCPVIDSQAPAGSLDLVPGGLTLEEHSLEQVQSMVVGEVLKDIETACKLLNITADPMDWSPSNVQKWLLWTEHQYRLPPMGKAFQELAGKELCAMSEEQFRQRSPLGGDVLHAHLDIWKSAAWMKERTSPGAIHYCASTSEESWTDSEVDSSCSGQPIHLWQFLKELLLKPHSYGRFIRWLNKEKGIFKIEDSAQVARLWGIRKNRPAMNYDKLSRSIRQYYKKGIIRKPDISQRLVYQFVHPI
How it was run: as §1

ETV7 = target: T10, ETV7 (Homo sapiens, UniProt Q9Y603 1-341); details: protein: recombinant; tags: N-terminal GST; dsDNA, one strand shown
T10 sequence: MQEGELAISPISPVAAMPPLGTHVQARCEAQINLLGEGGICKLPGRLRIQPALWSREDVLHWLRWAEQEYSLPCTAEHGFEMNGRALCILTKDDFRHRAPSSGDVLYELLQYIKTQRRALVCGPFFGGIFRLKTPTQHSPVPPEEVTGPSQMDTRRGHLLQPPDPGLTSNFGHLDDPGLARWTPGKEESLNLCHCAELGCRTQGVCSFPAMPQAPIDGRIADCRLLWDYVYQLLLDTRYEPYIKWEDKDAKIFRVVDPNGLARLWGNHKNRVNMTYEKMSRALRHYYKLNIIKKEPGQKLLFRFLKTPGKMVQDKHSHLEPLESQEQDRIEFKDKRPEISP
How it was run: as §1

ELF5 = target: T11, ELF5 (Homo sapiens, UniProt Q9UKW6-2 1-255); details: protein: recombinant; tags: N-terminal GST; dsDNA, one strand shown
T11 sequence: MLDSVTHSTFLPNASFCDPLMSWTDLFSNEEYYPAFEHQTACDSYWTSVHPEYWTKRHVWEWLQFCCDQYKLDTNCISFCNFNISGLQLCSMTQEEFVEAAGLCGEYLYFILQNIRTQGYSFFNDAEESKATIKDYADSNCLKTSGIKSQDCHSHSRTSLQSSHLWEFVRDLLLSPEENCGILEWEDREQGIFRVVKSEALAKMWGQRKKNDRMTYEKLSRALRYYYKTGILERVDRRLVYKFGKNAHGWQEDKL
How it was run: as §1

ETV3 = target: T12, ETV3 (Homo sapiens, UniProt P41162-2 1-143); details: protein: recombinant; tags: N-terminal GST; dsDNA, one strand shown
T12 sequence: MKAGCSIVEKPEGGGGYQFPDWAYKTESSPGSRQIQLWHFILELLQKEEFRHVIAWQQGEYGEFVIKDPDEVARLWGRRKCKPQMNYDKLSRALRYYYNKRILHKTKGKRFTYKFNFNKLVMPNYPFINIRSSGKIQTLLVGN
How it was run: as §1

ETV6 = ETV6 (Homo sapiens, UniProt P41212 1-452); details: protein: recombinant; tags: N-terminal GST; dsDNA, one strand shown
ETV6, sequence (P41212 whole entry): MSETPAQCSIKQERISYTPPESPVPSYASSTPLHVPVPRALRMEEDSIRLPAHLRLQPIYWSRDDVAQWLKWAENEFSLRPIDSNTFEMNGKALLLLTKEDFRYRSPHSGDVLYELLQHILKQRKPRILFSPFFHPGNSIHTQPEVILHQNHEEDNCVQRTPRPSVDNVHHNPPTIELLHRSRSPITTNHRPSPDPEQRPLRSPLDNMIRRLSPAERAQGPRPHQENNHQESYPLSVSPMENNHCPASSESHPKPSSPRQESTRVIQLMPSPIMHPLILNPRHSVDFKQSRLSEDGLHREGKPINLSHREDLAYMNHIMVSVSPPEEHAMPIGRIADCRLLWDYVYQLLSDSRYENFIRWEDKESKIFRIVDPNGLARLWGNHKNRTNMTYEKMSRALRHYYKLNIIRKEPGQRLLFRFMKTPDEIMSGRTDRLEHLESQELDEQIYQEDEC
How it was run: as §1

TACCCG
binding signal (FEV): 1.39 fold enrichment (6-mer frequency, TF over GST control)
binding signal (ETV5): 1.5 fold enrichment (6-mer frequency, TF over GST control)
binding signal (HSF1): 1.25 fold enrichment (6-mer frequency, TF over GST control)
binding signal (SPIC): 1.55 fold enrichment (6-mer frequency, TF over GST control)
binding signal (ELF4): 1.4 fold enrichment (6-mer frequency, TF over GST control)
binding signal (ELK4): 1.55 fold enrichment (6-mer frequency, TF over GST control)
binding signal (ETV2): 1.44 fold enrichment (6-mer frequency, TF over GST control)
binding signal (ELF3): 1.34 fold enrichment (6-mer frequency, TF over GST control)
binding signal (CRX): 1.29 fold enrichment (6-mer frequency, TF over GST control)
binding signal (ETV1): 1.55 fold enrichment (6-mer frequency, TF over GST control)
binding signal (ERF): 1.41 fold enrichment (6-mer frequency, TF over GST control)
binding signal (ETV3L): 1.56 fold enrichment (6-mer frequency, TF over GST control)
binding signal (ETS2): 1.42 fold enrichment (6-mer frequency, TF over GST control)
binding signal (SPDEF): 1.59 fold enrichment (6-mer frequency, TF over GST control)
binding signal (ETV7): 1.43 fold enrichment (6-mer frequency, TF over GST control)
binding signal (ELF5): 1.5 fold enrichment (6-mer frequency, TF over GST control)
binding signal (ETV3): 1.47 fold enrichment (6-mer frequency, TF over GST control)
binding signal (ETV6): 1.5 fold enrichment (6-mer frequency, TF over GST control)
